Laboratory results from publication PMC5540273 (PLoS ONE, 2017).

How the values were obtained:
Details in all cases: concentration: 1 μM, replicates: in singlicate; n = 1
[1] = system: MAST1
[2] = system: T1, MEK1
T1 construct: gene MAP2K1

[3] = system: T2, MEK2
T2 construct: gene MAP2K2

[4] = system: T3, MEK3
T3 construct: gene MAP2K3

[5] = system: T4, MEK4
T4 construct: gene MAP2K4

[6] = system: T5, MEK5
T5 construct: gene MAP2K5

[7] = system: T6, MEK6
T6 construct: gene MAP2K6

[8] = system: MELK
[9] = system: MERTK
[10] = system: MET
[11] = system: T7, MINK
T7 construct: gene MINK1

[12] = system: MKK7
[13] = system: MKNK1
[14] = system: MKNK2
[15] = system: T8, MLCK
T8 construct: gene MYLK3

[16] = system: T9, MLK1
T9 construct: gene MAP3K9

[17] = system: MLK2
[18] = system: MLK3
[19] = system: MRCKA
[20] = system: T10, MRCKB
T10 construct: gene CDC42BPB
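Further: KINOMEscan kinase panel screen.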

SMILES | %Inh [1] [%] | %Inh [2] [%] | %Inh [3] [%] | %Inh [4] [%] | %Inh [5] [%] | %Inh [6] [%] | %Inh [7] [%] | %Inh [8] [%] | %Inh [9] [%] | %Inh [10] [%] | %Inh [11] [%] | %Inh [12] [%] | %Inh [13] [%] | %Inh [14] [%] | %Inh [15] [%] | %Inh [16] [%] | %Inh [17] [%] | %Inh [18] [%] | %Inh [19] [%] | %Inh [20] [%]
FC(F)(F)c1ccccc1-c1cc(-c2c[nH]nc2-c2ccccn2)ccn1 [GW679396] | 4 | 0 | 0 | 0 | 16 | 0 | 0 | 0 | 26 | 0 | 11 | 0 | 5 | 0 | 4 | 0 | 0 | 1 | 0 | 0
COc1cccc(NC(=O)Nc2ccc(C)c(-c3ccc(C(=O)Nc4ccncc4)cc3)c2)c1 [GSK1398474] | 0 | 0 | 0 | 0 | 42 | 8 | 0 | 0 | 35 | 16 | 6 | 14 | 4 | 24 | 6 | 10 | 14 | 31 | 13 | 3
Fc1ccc(-c2nn3cccc(F)c3c2-c2ccncc2)cc1 [GW475620] | 0 | 0 | 0 | 0 | 29 | 8 | 0 | 41 | 3 | 0 | 27 | 16 | 0 | 0 | 0 | 2 | 31 | 18 | 23 | 34
CNCc1ccc2nc(NC(=O)c3ccc(C(C)(C)C)cc3)cn2c1 | 50 | 32 | 27 | 8 | 30 | 34 | 11 | 0 | 5 | 6 | 53 | 8 | 17 | 10 | 14 | 8 | 0 | 6 | 6 | 14
Cn1cnc2c(N)ncnc21 [SKF-97623] | 44 | 0 | 0 | 13 | 0 | 23 | 0 | 0 | 16 | 2 | 0 | 0 | 38 | 0 | 0 | 0 | 0 | 0 | 12 | 0
O=C(Nc1n[nH]c2cc(-c3ccsc3)ccc12)C1CC1 [SB-732932] | 36 | 11 | 16 | 17 | 18 | 50 | 0 | 0 | 14 | 0 | 67 | 8 | 0 | 54 | 65 | 3 | 0 | 0 | 13 | 0
CNc1nc(-c2ccc3c(N)n[nH]c3c2)cc(N2C[C@@H](C(=O)Nc3ccccc3)CC[C@H]2C)n1 [GSK2298859] | 0 | 0 | 0 | 0 | 7 | 7 | 0 | 58 | 35 | 0 | 0 | 0 | 0 | 0 | 0 | 0 | 0 | 28 | 10 | 0
CNC(=O)c1ccc(C)c(-n2c(C)cc(OCc3ccc(F)cc3F)c(Br)c2=O)c1 | 0 | 0 | 0 | 0 | 0 | 0 | 0 | 14 | 0 | 0 | 0 | 0 | 0 | 100 | 0 | 0 | 0 | 19 | 0 | 8
COc1ccc(Nc2nccc(NCCNC(=O)Nc3cc(C)ccc3C)n2)cc1 [GSK1379899] | 0 | 0 | 0 | 0 | 0 | 66 | 0 | 0 | 11 | 0 | 0 | 0 | 0 | 0 | 0 | 0 | 36 | 5 | 1 | 0
Cc1ccccc1-c1cc(-c2c[nH]nc2-c2ccccn2)ccn1 [GW680061] | 6 | 0 | 0 | 0 | 4 | 5 | 0 | 0 | 16 | 0 | 31 | 0 | 9 | 0 | 0 | 0 | 2 | 0 | 0 | 0
O=c1cc(N2CCOCC2)nc2n(Cc3cccc(Cl)c3Cl)c3ccccc3n12 [GSK2299009] | 0 | 0 | 0 | 0 | 34 | 75 | 0 | 89 | 41 | 0 | 5 | 28 | 10 | 8 | 16 | 0 | 32 | 36 | 24 | 14
COc1ccc(Nc2nccc(N3CCC(NC(=O)C(C)c4ccc(Cl)cc4)C3)n2)cc1 (stereo not shown) [GSK1379735] | 0 | 0 | 0 | 0 | 20 | 13 | 0 | 7 | 33 | 0 | 1 | 10 | 12 | 2 | 14 | 0 | 43 | 21 | 15 | 2
CCn1c(-c2c(N)noc2C)nc2cnccc21 [SB-737856] | 0 | 0 | 2 | 0 | 0 | 32 | 70 | 0 | 1 | 0 | 0 | 0 | 0 | 12 | 0 | 0 | 0 | 1 | 8 | 1
CC[C@@H]1CO[C@H](C(=O)Nc2ccccc2)CN1c1cc(-c2ccc3c(N)n[nH]c3c2)nc(NC)n1 [GSK2376236] | 0 | 5 | 13 | 0 | 0 | 0 | 0 | 56 | 3 | 0 | 0 | 0 | 6 | 0 | 0 | 0 | 0 | 14 | 14 | 0
Nc1nccc(-c2c(-c3ccc(F)cc3)ncn2C2CCN(Cc3ccccc3)CC2)n1 [SB-219980] | 4 | 7 | 9 | 19 | 38 | 28 | 21 | 15 | 0 | 0 | 32 | 0 | 0 | 0 | 5 | 11 | 8 | 0 | 0 | 20
CNc1nc(-c2ccc3c(N)n[nH]c3c2)cc(N2C[C@@H](C(=O)NC3CCCCC3)OC[C@H]2C)n1 [GSK2375584] | 0 | 8 | 11 | 0 | 11 | 14 | 0 | 57 | 2 | 0 | 11 | 0 | 10 | 0 | 0 | 0 | 23 | 20 | 4 | 0

SMILES | %Inh [1] [%] | %Inh [2] [%] | %Inh [3] [%] | %Inh [4] [%] | %Inh [5] [%] | %Inh [6] [%] | %Inh [7] [%] | %Inh [8] [%] | %Inh [9] [%] | %Inh [10] [%] | %Inh [11] [%] | %Inh [12] [%] | %Inh [13] [%] | %Inh [14] [%] | %Inh [15] [%] | %Inh [16] [%] | %Inh [17] [%] | %Inh [18] [%] | %Inh [19] [%] | %Inh [20] [%]
Cc1c(Cn2c(C)c(C)n3c(=O)cc(N4CCOCC4)nc23)cccc1C(F)(F)F [GSK2328680] | 0 | 0 | 0 | 0 | 0 | 0 | 0 | 1 | 0 | 0 | 0 | 0 | 0 | 0 | 0 | 0 | 0 | 8 | 0 | 6
Cc1ccc(-c2nc(Nc3ccncc3)c3ccccc3n2)s1 [GSK189015] | 0 | 11 | 1 | 0 | 11 | 17 | 0 | 0 | 11 | 10 | 2 | 0 | 5 | 17 | 14 | 6 | 49 | 5 | 24 | 21
COC(=O)C(Cc1ccccc1)NC(=O)NC1CCN(c2ccnc(Nc3ccc(F)cc3)n2)C1 (stereo not shown) [GSK1379714] | 42 | 35 | 0 | 31 | 0 | 54 | 4 | 40 | 0 | 0 | 2 | 0 | 0 | 0 | 5 | 0 | 0 | 15 | 22 | 0
Cc1c(Cn2c3ccccc3n3c(=O)cc(N4CCOCC4)nc23)cccc1C(F)(F)F [GSK2306394] | 0 | 0 | 0 | 0 | 17 | 59 | 0 | 66 | 33 | 0 | 0 | 0 | 0 | 6 | 0 | 0 | 2 | 0 | 0 | 0
COc1ccc(CSc2nnc(-c3ccc4c(c3)CCO4)o2)cc1 | 7 | 0 | 0 | 0 | 0 | 1 | 0 | 0 | 0 | 0 | 0 | 0 | 0 | 0 | 0 | 0 | 15 | 0 | 0 | 0
COc1ccc2cc(-c3nc(-c4ccccc4C(C)C)[nH]c3-c3ccncc3)ccc2c1 [SB-660566] | 2 | 0 | 0 | 0 | 65 | 11 | 45 | 26 | 33 | 0 | 0 | 0 | 5 | 22 | 6 | 0 | 0 | 0 | 4 | 1
O=c1cc(N2CCOCC2)nc2n(Cc3ccccc3F)ccn12 [GSK2297428] | 0 | 0 | 0 | 0 | 0 | 0 | 0 | 0 | 42 | 0 | 8 | 0 | 0 | 0 | 0 | 0 | 0 | 38 | 4 | 0
COc1ccc(Nc2nccc(N3CCC(NC(=O)C(C)c4ccc(Cl)cc4)CC3)n2)cc1 (stereo not shown) [GSK1379812] | 0 | 0 | 0 | 0 | 5 | 10 | 0 | 0 | 22 | 0 | 51 | 0 | 36 | 5 | 0 | 0 | 0 | 52 | 20 | 0
Cc1nccc(-c2c(-c3ccc(F)cc3)ncn2CCCN2CCOCC2)n1.Cl [SB-282975] | 71 | 1 | 33 | 2 | 9 | 19 | 0 | 19 | 24 | 0 | 18 | 0 | 11 | 1 | 0 | 0 | 22 | 25 | 23 | 0
COc1ccc(CSc2nnc(-c3ccc4nccn4c3)o2)cc1C(F)(F)F | 0 | 13 | 21 | 43 | 51 | 0 | 0 | 16 | 5 | 2 | 12 | 0 | 0 | 0 | 2 | 0 | 4 | 3 | 3 | 20
O=C(Nc1n[nH]c2nc(-c3ccco3)c(Br)cc12)C1CCN(Cc2ccccc2)C1.O=C(O)[C@H](O)[C@@H](O)C(=O)O (stereo not shown) [SB-742034] | 13 | 1 | 25 | 21 | 20 | 32 | 16 | 2 | 0 | 0 | 15 | 0 | 0 | 27 | 25 | 8 | 20 | 9 | 0 | 0
O=C1NC(=O)C(c2ccc(Cl)cc2)=C1Nc1cccc(Cl)c1 [SB-317651] | 23 | 0 | 13 | 27 | 0 | 4 | 3 | 16 | 2 | 0 | 0 | 0 | 14 | 56 | 0 | 0 | 0 | 1 | 0 | 0
COc1cccc(C2=C(Nc3cc(Cl)c(O)c(Cl)c3)C(=O)NC2=O)c1 [SB-390767] | 1 | 0 | 0 | 0 | 0 | 17 | 0 | 17 | 0 | 0 | 0 | 26 | 6 | 26 | 0 | 0 | 4 | 0 | 0 | 3
O=C(Nc1n[nH]c2nc(-c3cccs3)c(Br)cc12)C1CCCC1 [SB-743341] | 12 | 15 | 14 | 18 | 23 | 31 | 0 | 0 | 0 | 0 | 8 | 12 | 23 | 67 | 86 | 0 | 38 | 19 | 0 | 0
COc1cc2ncnc(Nc3cccc(Br)c3)c2cc1OC.Cl [GI230329] | 20 | 0 | 0 | 0 | 20 | 86 | 0 | 0 | 45 | 0 | 40 | 0 |  | 56 | 19 | 0 | 0 | 24 | 8 | 0
